This is an account of results in PubChem BioAssay (NCATS).

Assay [1] is described as follows: Primary qHTS for inhibitors of SARS-S pseudo-typed particle cell entry (AID 1479145). Also: nearly all actives have a fitted effect of over 45% in size. As to activity change, negative = inhibition: % is scaled to controls: 0 for no effect and ±100 for the full control effect. The settings on record: outcome: dose series up to 57.1 µM unless noted. For orientation: Quantitative high-throughput screening tests each substance at several concentrations.
Assay [2] is described as follows: Primary qHTS for Huh7 cytotoxicity: counterscreen for inhibitors of MERS-S pseudotyped particle cell entry (AID 1479147). As to activity change, negative = cytotoxicity: % is scaled to controls: 0 for no effect and ±100 for the full control effect. To be noted: outcome: dose series up to 57.1 µM unless noted.
Assay [3] is described as follows: Primary qHTS for inhibitors of MERS-S pseudo-typed particle cell entry (AID 1479149). Also: nearly all actives have a fitted effect of over 60% in size. To be noted: outcome: dose series up to 57.1 µM unless noted.
The nature of assay [4]: Primary qHTS for Vero E6 cytotoxicity: counterscreen for inhibitors of SARS-S pseudo-typed particle cell entry (AID 1479150). As to activity change, negative = cytotoxicity: % is scaled to controls: 0 for no effect and ±100 for the full control effect. To be noted: outcome: dose series up to 57.1 µM unless noted.
A short description of assay [5]: Cytotoxicity counterscreen for inhibitors of SARS-CoV-2 cell entry (AID 1645845). Also: nearly all actives have a fitted effect of over 50% in size. To be noted: outcome: dose series up to 57.1 µM unless noted. Put shortly:
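48 h compound treatment (after 1 h preincubation), HEK293-ACE2 cells, 37 C/5% CO2; ATP luminescence endpoint; normalized to cell wells and media blanks.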
Background: A counterscreen serves to expose hits that act by an unwanted route or on another target.

The nature of assay [6]: Primary qHTS to identify inhibitors of SARS-CoV-2 cell entry (AID 1645846). Also: nearly all actives have a fitted effect of over 45% in size. To be noted: SARS-CoV-2 pseudovirus cell entry assay, luminescence; activity change, negative = inhibition: at 57.1 µM (top of the series) unless noted. The method, boiled down: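 Data are normalized to wells receiving SARS-CoV-2-S pseudoparticles and those given bald particles. Entry signal was luciferase luminescence in stable hACE2 Expi293F cells, 48 hr post-infection, after 1 hr compound pretreatment.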

The target in assay [7] is Glutathione peroxidase 1 (Homo sapiens) (UniProt P07203). Put plainly: Primary qHTS Assay for Inhibitors of Recombinant Selenoprotein Glutathione Peroxidase 1 (GPX1) (AID 1845191; active = well fitted curve in the direction sought with a large enough effect; an effect the other way counts as inactive or inconclusive; also: potency is read from the fitted curve at half-maximal effect; nearly all actives have a fitted effect of over 65% in size). Put shortly: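 10 nM GPX1 + cpd, 30 min RT; start w/ 1 mM GSH, 0.5 mM cumene hydroperoxide, 0.5 mM NADPH, 100 nM GR, 0.01% BSA; buffer 50 mM Tris-HCl pH 7.5, 2 mM EDTA, 150 mM NaCl; Fl 340/450, 0 & 15 min.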
Chain of Glutathione peroxidase 1 (Homo sapiens) (P07203 whole entry, looked up): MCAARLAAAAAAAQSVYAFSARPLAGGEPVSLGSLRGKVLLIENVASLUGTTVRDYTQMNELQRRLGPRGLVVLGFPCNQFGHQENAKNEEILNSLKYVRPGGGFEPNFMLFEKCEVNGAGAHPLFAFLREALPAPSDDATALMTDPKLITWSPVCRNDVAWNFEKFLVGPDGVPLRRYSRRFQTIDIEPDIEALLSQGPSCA

Assay [8] has as its target Nuclear receptor subfamily 1 group I member 3 (Homo sapiens) (UniProt Q14994). Kind of assay: Primary qHTS for antagonist of constitutive androstane receptor (CAR) against the NCATS DSHEA and TCM libraries (AID 1794836; active = well fitted curve in the direction sought with a large enough effect; an effect the other way counts as inactive or inconclusive;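 also: HepG2 cells stably expressing hCAR with CYP2B6 luciferase reporter stimulated by CITCO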). Put shortly:
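Antagonist mode: CAR reporter luminescence (ONE-Glo) in HepG2-CYP2B6-hCAR cells stimulated with 48 uM CITCO (final) over 24 h at 37 C, compounds titrated; viability read first by CellTiter-Fluor fluorescence.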

Assay [9] is described as follows: KB-8-5-11 P-gp reporter qHTS against the NCATS DSHEA and TCM libraries (AID 1919977; active = well fitted curve in the direction sought with a large enough effect; an effect the other way counts as inactive or inconclusive; also: 0% is about no effect). The method, boiled down:
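Cells were seeded, allowed ~4 h to attach, dosed by pin tool (substance titrations), incubated ~72 h at 37C, then lysed with CellTiter-Glo for 30 min at room temperature before luminescence reading.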

Assay [10] deals with Alpha-galactosidase (Coffea arabica) (UniProt Q42656). Put plainly: Counterscreen for Glucocerebrosidase Inhibitors: qHTS Assay for Coffee Bean alpha-Galactosidase at pH 4.5 (AID 957; active = well fitted curve in the direction sought with a large enough effect; an effect the other way counts as inactive or inconclusive;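 also: plate controls were enzyme alone for no effect and no enzyme for full effect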). Put shortly: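 Coffee bean enzyme (2 nM) with 80 uM 4-methylumbelliferyl alpha-D-galactopyranoside in 50 mM citric acid, 0.005% Tween-20, pH 4.5, 20 min at room temperature; compounds 0.7 nM–77 uM. Stopped at pH 10, fluorescence 365/440 nm; AC50 from Hill fits.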
Chain of Alpha-galactosidase (Coffea arabica) (Q42656 whole entry, looked up): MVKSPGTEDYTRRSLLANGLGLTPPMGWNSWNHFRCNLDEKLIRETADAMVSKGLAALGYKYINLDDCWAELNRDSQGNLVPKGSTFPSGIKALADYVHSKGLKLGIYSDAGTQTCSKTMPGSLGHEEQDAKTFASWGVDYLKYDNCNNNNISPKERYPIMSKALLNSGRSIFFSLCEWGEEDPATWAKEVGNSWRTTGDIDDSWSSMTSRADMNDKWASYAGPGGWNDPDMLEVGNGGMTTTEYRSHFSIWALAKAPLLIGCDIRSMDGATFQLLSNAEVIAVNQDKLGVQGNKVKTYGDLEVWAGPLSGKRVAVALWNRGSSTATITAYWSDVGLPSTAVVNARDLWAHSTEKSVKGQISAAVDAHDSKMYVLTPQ

For assay [11] the target is unchanged. Put plainly: Counterscreen for Glucocerebrosidase Inhibitors: qHTS Assay for Coffee Bean alpha-Galactosidase at pH 5.9 (AID 998; active = well fitted curve in the direction sought with a large enough effect; an effect the other way counts as inactive or inconclusive;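 also: plate controls were uninhibited enzyme for no effect and no-enzyme basal signal for full effect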). The method, boiled down:
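Compounds were titrated from 0.7 nM to 77 uM against green coffee bean alpha-galactosidase (2 nM) using 80 uM fluorogenic 4-methylumbelliferyl substrate. After 20 min at room temperature, reactions were stopped at pH 10 and read by fluorescence.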

The nature of assay [12]: Validation screen for inhibitors of Lassa infection (AID 463096). Also: % is scaled to controls: 0 for no effect and ±100 for the full control effect.
Assay [13] concerns the target Peroxisome proliferator-activated receptor delta (Homo sapiens) (UniProt Q03181). Kind of assay: qHTS assay for small molecule agonists of peroxisome proliferator-activated receptor delta signaling (AID 588534).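 Also: 0% = DMSO basal wells and 100% = positive control agonist at 10 µM.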 Put shortly: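 Cells carrying a PPAR-delta beta-lactamase reporter were treated with compounds for 18 h at 37 °C in agonist mode. CCF4 fluorescence was read after 2 h; EC50 and efficacy from Hill fits.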

The target of assay [14] is Bile acid receptor (Homo sapiens) (UniProt Q96RI1). Kind of assay: qHTS assay for small molecule agonists of farnesoid X receptor signaling (AID 588527).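 Also: 0% = vehicle basal and 100% = reference agonist.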 To be noted: HEK293T FXR-UAS-bla, beta-lactamase ratio, 16 h; stronger effect = higher value. Put shortly: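 Read-out: beta-lactamase reporter fluorescence with CCF4 substrate in GeneBLAzer FXR-UAS-bla HEK293T cells, after 16 h compound exposure at 37 C. Response scaled between DMSO basal (0%) and chenodeoxycholic acid at 100 uM (100%).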
Chain of Bile acid receptor (Homo sapiens) (Q96RI1 whole entry, looked up): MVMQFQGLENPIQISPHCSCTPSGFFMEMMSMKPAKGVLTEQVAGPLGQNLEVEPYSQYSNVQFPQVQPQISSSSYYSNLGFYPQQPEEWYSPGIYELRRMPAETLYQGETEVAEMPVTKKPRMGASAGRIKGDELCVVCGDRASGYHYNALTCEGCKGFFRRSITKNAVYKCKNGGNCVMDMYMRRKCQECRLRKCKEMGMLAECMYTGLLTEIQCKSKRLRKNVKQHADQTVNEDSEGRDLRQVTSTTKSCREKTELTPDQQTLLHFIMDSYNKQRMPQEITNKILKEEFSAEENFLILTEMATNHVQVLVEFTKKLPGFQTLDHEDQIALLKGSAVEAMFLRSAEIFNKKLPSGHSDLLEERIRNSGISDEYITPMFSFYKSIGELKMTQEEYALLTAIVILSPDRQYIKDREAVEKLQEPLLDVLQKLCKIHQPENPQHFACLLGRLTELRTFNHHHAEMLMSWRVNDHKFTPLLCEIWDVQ

Results filed as inconclusive are left out. Calls of active or inactive are those of the source. Unless noted, calls follow the shape of the full dose curve.

Chain of Peroxisome proliferator-activated receptor delta (Homo sapiens) (Q03181 whole entry, looked up): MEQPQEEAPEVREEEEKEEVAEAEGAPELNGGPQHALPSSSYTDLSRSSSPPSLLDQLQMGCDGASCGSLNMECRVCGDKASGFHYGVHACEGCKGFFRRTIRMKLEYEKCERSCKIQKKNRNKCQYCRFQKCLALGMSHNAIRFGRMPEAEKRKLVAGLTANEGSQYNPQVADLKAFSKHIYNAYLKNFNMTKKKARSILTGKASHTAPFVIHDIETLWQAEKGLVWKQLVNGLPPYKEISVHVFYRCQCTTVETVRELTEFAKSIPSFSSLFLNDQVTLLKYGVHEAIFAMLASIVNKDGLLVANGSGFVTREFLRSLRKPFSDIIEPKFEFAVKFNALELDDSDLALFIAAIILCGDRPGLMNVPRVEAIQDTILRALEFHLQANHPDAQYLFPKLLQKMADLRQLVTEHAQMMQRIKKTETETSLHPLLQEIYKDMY
Chain of Nuclear receptor subfamily 1 group I member 3 (Homo sapiens) (Q14994 whole entry, looked up): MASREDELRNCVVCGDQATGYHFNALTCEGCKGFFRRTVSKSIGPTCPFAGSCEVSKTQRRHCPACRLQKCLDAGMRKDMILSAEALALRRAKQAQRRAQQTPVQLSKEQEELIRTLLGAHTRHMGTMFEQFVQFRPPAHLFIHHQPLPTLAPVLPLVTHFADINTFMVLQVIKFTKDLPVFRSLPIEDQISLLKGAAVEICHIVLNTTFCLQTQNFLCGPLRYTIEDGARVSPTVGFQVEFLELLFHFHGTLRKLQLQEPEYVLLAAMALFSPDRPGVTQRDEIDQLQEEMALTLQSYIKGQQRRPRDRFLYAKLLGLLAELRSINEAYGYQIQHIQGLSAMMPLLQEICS

As for `Cn1c(=O)cc(N2CCC[C@@H](N)C2)n(Cc2cc(F)ccc2C#N)c1=O`, the Potency entry in assay [1], in assay [2], in assay [3], in [4] and in assay [5] was “inactive” throughout. The activity change, negative = inhibition in assay [6] is -23.7%.
Turning to `COc1ccc(C[C@H](C)NC[C@@H](O)c2ccc(O)c(NC=O)c2)cc1`, the Potency entry in assay [1], in assay [2], in [3], in assay [4] and in [5] was “inactive” throughout. Besides, in assay [6], the activity change, negative = inhibition was -27.6%.
Regarding `O=C(Cn1cnnn1)N[C@@H]1C(=O)N2C(C(=O)O)=C(CSc3nncs3)CS[C@H]12`, the Potency entry in assay [1], in assay [2], in [3], in [4] and in [5] was “inactive” throughout. In addition, the activity change, negative = inhibition in [6] was -9.88%.
Turning to `O=C(O)C1=C(CSc2nnnn2CS(=O)(=O)O)CS[C@@H]2[C@@H](NC(=O)[C@H](O)c3ccccc3)C(=O)N12`, the Potency entry in assay [1], in [2], in [3], in assay [4] and in [5] was “inactive” throughout. The activity change, negative = inhibition in assay [6] was -22.2%.
Take `CC(O)C(CO)NC(=O)C1CSSCC(NC(=O)C(N)Cc2ccccc2)C(=O)NC(Cc2ccccc2)C(=O)NC(Cc2c[nH]c3ccccc23)C(=O)NC(CCCCN)C(=O)NC(C(C)O)C(=O)N1` (stereo unspecified): the Potency result in assay [1], in [2], in assay [3], in assay [4] and in assay [5] was “inactive” each time. Besides, the activity change, negative = inhibition in assay [6] was -15.6% [at 27.1 µM].
With `O=c1ccc2cc(O[C@@H]3O[C@H](CO)[C@H](O)[C@H](O)[C@H]3O)c(O)cc2o1`, the Potency entry in assay [1], in assay [2], in assay [3], in assay [4], in assay [5] and in assay [6] was “inactive” in each case. The Potency in assay [7] is 16.1 µM (active).
`CN=C(NC)NCc1ccccc1`: the Potency result in [1], in [2], in [3], in assay [4] and in [5] was “inactive” in each case. The activity change, negative = inhibition in [6] was -12.2%.
Consider `CO/N=C(\C(=O)N[C@@H]1C(=O)N2C(C(=O)O)=C(Cn3ccc(=N)n3CCO)CS[C@H]12)c1csc(N)n1`, for which the Potency result in assay [1], in [2], in assay [3], in assay [4] and in [5] was “inactive” throughout. Further, in assay [6], the activity change, negative = inhibition is -19.1%.
Turning to `Cc1ncc(COP(=O)(O)O)c(C)c1O`, the Potency entry in assay [1], in assay [2], in assay [3], in assay [4], in assay [5] and in [8] was “inactive” each time. Moreover, in [9], the Potency result is “inactive”. Also, the activity change, negative = inhibition in assay [6] is -31.2%.
Consider `C=C(C)C1CC=C(C)CC1` (stereo unspecified), for which the Potency result in assay [1], in assay [2], in assay [3], in assay [4] and in assay [5] was “inactive” each time. Moreover, the activity change, negative = inhibition in [6] was -21.4% [at 114 µM].
Regarding `O=C(O)[C@@H]1C(=CCO)O[C@@H]2CC(=O)N12`, the Potency entry in assay [1], in assay [2], in assay [3], in assay [4], in [5] and in [6] was “inactive” in each case.
In the case of `O=C([O-])C[O-].[Pt+2]`, the Potency entry in assay [1], in [2], in assay [3], in assay [4], in assay [5] and in [6] was “inactive” throughout. The activity change, negative = inhibition in assay [6] was -22.9% [at 27.1 µM].
Regarding `Cc1cc(N2CCN([C@@H]3CN[C@H](C(=O)N4CCSC4)C3)CC2)n(-c2ccccc2)n1`, the Potency entry in assay [1], in [2], in assay [3], in [4] and in [5] was “inactive” each time. In assay [6], the activity change, negative = inhibition was -20%.
As for `C[C@@](Cc1ccc(O)c(O)c1)(NN)C(=O)O`, the outcome in [10] and in assay [11] was inactive. In addition, the Potency result in [12], in assay [1], in assay [2], in assay [3], in [4] and in assay [5] was “inactive” in each case. In addition, the Potency result in [6] was “inactive”.
With `CCCCC/C=C\C/C=C\C/C=C\CCCCC(=O)O`, the Potency entry in assay [1], in assay [2], in assay [3], in [4] and in [5] was “inactive” throughout. Further, the activity change, negative = inhibition in [6] is -13.4% [at 114 µM]; in assay [9] it was 5.04% [at 3.26 µM] (inactive).
With `CC(=O)[O][Al][O]C(C)=O`, the activity change, negative = inhibition in assay [1] is -39.3% [at 11.4 µM] (inactive); in assay [6], -37.2% [at 11.3 µM]. The outcome in assay [2] and in assay [3] was “inactive [at 11.4 µM]” throughout. Besides, the activity change, negative = cytotoxicity in [4] is -2.68% [at 11.4 µM] (inactive).
For `CC(C)=CCCC(C)=CCCC(C)=CCCC=C(C)CCC=C(C)CCC=C(C)C`, the Potency entry in [1], in assay [2], in assay [3], in assay [4], in assay [5] and in [9] was “inactive” each time. For the same molecule, the activity change, negative = inhibition in assay [6] is -5.81%.
Consider `O=C(O)[C@H](O)[C@@H](O)[C@H](O)[C@H](O)CO`, for which, in assay [13], the outcome was inactive. Besides, the Potency result in assay [1], in assay [2], in [3], in assay [4], in assay [5] and in [6] was “inactive” each time.
As for `Cc1ccc(S(=O)(=O)O)cc1C`, the outcome in assay [13] was inactive. The Potency result in assay [1], in assay [2], in [3], in [4] and in assay [5] was “inactive” each time. In addition, the activity change, negative = inhibition in assay [6] was -10.6%.
For `C[C@H](CCC(=O)O)[C@H]1CC[C@H]2[C@@H]3[C@H](O)C[C@@H]4C[C@H](O)CC[C@]4(C)[C@H]3C[C@H](O)[C@]12C`, the activation in assay [14] is 1.14% (inactive). Besides, the Potency entry in [1], in assay [2], in assay [3], in [4], in assay [5] and in [6] was “inactive” in each case.
